Screen size: about 48,000 compounds; about 13,000 (27%) showed an effect of 50% or more. This is one part of the list.
These compounds were tested on Wolbachia pipientis (assay: Anti-Wolbachia Cell-Based Screen). Settings: 5 µM.
Format: functional
Parameters: scale not given: in the data most compounds retested in dose-response had high values

| Structure (SMILES) | Percent Effect |
| --- | --- |
| COc1cc(N2CCC3(CC2)CC(N2CCN(C)CC2)CO3)ncn1.O=C(O)C(F)(F)F.O=C(O)C(F)(F)F (configuration not stated) | -26.84% |
| O=C(CCNc1ncccn1)NCCc1ccn(-c2ccccc2)n1 | 0.9035% |
| NC(=O)CCNC(=O)Cc1cccc(I)c1 | -0.109% |
| NC(=O)C1(c2cnccn2)CCCN1Cc1ccc(F)c(F)c1 (configuration not stated) | 80.27% |
| Cc1ccc(CN2C[C@H]3CN(Cc4ccccc4Cl)CCN3C2=O)cc1 | 5.801% |
| Cc1occc1C(=O)N1CCC[C@]2(C[C@@H](OCc3ccncc3)CO2)C1.O=C(O)C(F)(F)F | -11.73% |
| O=C(NCCCn1ccnc1)NCC(c1ccco1)N1CCCC1 (configuration not stated) | 97.42% |
| O=C1N(Cc2cccc(F)c2F)CCCC1(O)CNCc1ccccc1 (configuration not stated) | 16.03% |
| O=C(N[C@@H]1CCNC[C@H]1O)c1cc(F)cc(Cl)c1 | 0.509% |
| COCCn1ccc(=O)c(OCC(=O)Nc2cccc(C(C)=O)c2)c1C | 6.255% |
| CN(C)C(=O)CO[C@H]1CN(Cc2nccs2)[C@@H]2COC[C@H]12.O=C(O)C(F)(F)F | 104.4% |
| Cc1cccnc1CNC(=O)NC(C)Cc1c(C)nn(C)c1C (configuration not stated) | -5.579% |
| CCc1nnc(N2CCN(CCc3ccccc3)C(=O)C2)o1 | -17.07% |
| Cn1ccc(C(=O)NC2CCC23CCN(C(=O)c2ccccn2)CC3)c1 (configuration not stated) | -6.667% |
| COc1ccccc1CN1C(=O)O[C@@H]2CN(C(C)C)C[C@@H]21 | 11.8% |
| c1cnnc(N2CCCC(NCc3cccc4c3OCO4)C2)c1 (configuration not stated) | 3.932% |

| Structure (SMILES) | Percent Effect |
| --- | --- |
| O=C(CS(=O)(=O)Cc1ccc(F)cc1)NCc1ccccc1F | -12.49% |
| O=c1cc(CN2CCCC2)nc2n1CCCN(Cc1ccoc1)C2 | 85.96% |
| CC1CCC(N2CCC(NS(=O)(=O)CCOC(C)C)CC2)CC1 (configuration not stated) | -12.56% |
| NC(=O)C1CCN(C(=O)c2cccc(OCc3cscn3)c2)CC1 | -9.747% |
| Cc1cc2ccncc2n1CC1(O)CCN(C(=O)c2ccccn2)CC1 | 79.68% |
| O=C(NCCCN1CCN(c2ncccn2)CC1)NCC1CCOC1 (configuration not stated) | 1.135% |
| Cc1ccc(-c2cc(CN(CC(N)=O)CC(C)C)on2)cc1 | -24.63% |
| Cc1ccc(CC(=O)Nc2cc(C(C)C)n[nH]2)cn1 | 129.4% |
| CC1(C)OC(=O)N(CCCC(=O)c2ccc(F)cc2)C1=O | 116.7% |
| O=C(c1cc2cccc(F)c2[nH]1)N1C[C@@H](O)[C@H](N2CCCC2)C1 | 132.3% |
| Cc1nc(C)n(CC2CCCN2Cc2ccccn2)n1 (configuration not stated) | 5.197% |
| Cc1cnn(CC2CN(Cc3nc4ccccc4nc3C)CCO2)c1 (configuration not stated) | -8.261% |
| Cc1nc(CN2CCC(C(=O)O)(n3ccc(C(C)C)n3)CC2)co1 | 99.57% |
| Cl.NCCNS(=O)(=O)Cc1ccc(Br)cc1 | -57.57% |
| CN1C(=O)[C@H]2CC[C@@H]1CN(C(=O)c1csc(Cc3ccccc3)n1)C2 | -11.33% |
| COc1ncc(CN2CCOC(Cc3cccc4ccccc34)C2)cn1 (configuration not stated) | -6.808% |

— ChEMBL document CHEMBL3988442, “University of Dundee, Small-Polar-MMV Screening Library” (2021)
